Reference: PubChem BioAssay (NCI)
Compounds without any hit were thinned out: in the full panel of roughly 83,000, 20% have a hit.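 Cell lines were cultured in 96-well plates, exposed to a single compound concentration, and assessed for percent growth 48 hours later.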 The source made the active and inactive calls. The calls were made as follows: active = growth percent below 10; inactive = the rest.

Key:
Assay in all cases: NCI-60 one-dose screen, 48 h (100 = growth as untreated, 0 = no growth, -100 = all killed)
Conditions in all cases: 10 µM
[1] = system: HCT-15 colon
[2] = system: HT29 colon
[3] = system: SNB-75 CNS
[4] = system: SNB-19 CNS
[5] = system: U251 CNS
[6] = system: PC-3 prostate
[7] = system: SK-MEL-5 melanoma
[8] = system: UACC-62 melanoma
[9] = system: LOX IMVI melanoma
[10] = system: SK-MEL-28 melanoma

Measured: growth

COc1ccc(-c2cc(C(=O)N=Nc3c(O)[nH]c4ccc(Br)cc34)c3ccccc3n2)cc1
inactive: [3] 108% | [6] 23.1% | [7] 84.8% | [8] 32.6% | [10] 65.9%
active: [1] -60.8% | [2] -1.14% | [4] -3.47% | [5] -67.7% | [9] -51.5%

COc1ccc(Nc2nc(N)n(Cc3cccc(Br)c3)n2)cc1
active: [1] 8.53% | [7] -93.3% | [8] 2.3% | [9] -67.3% | [10] 5.84%
inactive: [2] 31.9% | [3] 11.7% | [4] 18.6% | [5] 24.7% | [6] 13.1%

O=C(CSc1nnc(-c2c[nH]c3ccccc23)n1-c1ccccc1)Nc1ccc(C(=O)/C=C/c2ccc(Br)cc2)cc1
inactive: [1] 68.1% | [2] 86.6% | [3] 86.6% | [4] 77% | [5] 81.6% | [6] 66% | [7] 90.5% | [8] 66.4% | [9] 81.6% | [10] 94%

O=C(CSc1nnc(-c2c[nH]c3ccccc23)n1-c1ccccc1)c1ccccc1
inactive: [1] 79.4% | [2] 47.9% | [3] 100% | [4] 19.2% | [5] 10.8% | [6] 65.8% | [7] 90.7% | [8] 73.4% | [9] 29.2% | [10] 100%

CC(=O)c1ccc(Nc2nc(SCCC(C)C)nc(-c3ccc(F)cc3)c2C#N)cc1
active: [5] 2.09% | [9] 5.44%
inactive: [1] 63.8% | [2] 47.9% | [3] 52.3% | [4] 20.4% | [6] 80.2% | [7] 93.8% | [8] 89.8% | [10] 83.5%

CN1CCN(Cc2ccc(NC(=O)c3cncc(C#Cc4cnc5ccc(N[C@@H]6CCOC6)nn45)c3)cc2C(F)(F)F)CC1
active: [1] -85.6% | [2] -44.4% | [3] -96.1% | [4] -100% | [5] -82.3% | [6] -46.9% | [7] -100% | [8] -90% | [9] -100% | [10] -95.3%

COC(=O)CC1CC1C1Cc2c(nc(N(C)S(C)(=O)=O)nc2C(C)C)-c2ccc(F)cc21 (stereo not given)
inactive: [1] 58.7% | [2] 66.9% | [3] 92.3% | [4] 91.2% | [5] 84.9% | [6] 33.9% | [7] 57.2% | [8] 56.5% | [9] 79.1% | [10] 104%

C=CCn1c(SCC(=O)Nc2ccc(C(=O)/C=C/c3ccccc3)cc2)nnc1-c1c[nH]c2ccccc12
active: [1] -57.2% | [2] -31.5% | [5] -52.5% | [9] -100%
inactive: [3] 82.3% | [4] 54.1% | [6] 39.4% | [7] 27.7% | [8] 47% | [10] 68.5%

NS(=O)(=O)c1ccc(NC(=O)CSc2ccc(-c3ccccc3)nn2)c(Br)c1
inactive: [1] 86.7% | [2] 99.2% | [3] 14.2% | [4] 42.9% | [5] 17.8% | [6] 51.9% | [7] 85.7% | [8] 59.2% | [9] 42.6% | [10] 94.7%

COc1ccc2[nH]c(=O)c(CSc3cccc(N)c3)cc2c1
inactive: [1] 48.2% | [2] 75.4% | [3] 82.7% | [4] 70.4% | [5] 70.1% | [6] 69.2% | [8] 16.5% | [9] 16.1% | [10] 69.6%
active: [7] 6.41%

Cc1ccc2nc(COc3ccc(C(=O)NNC(=S)NCCc4ccccc4)cc3)[nH]c2c1
inactive: [1] 100% | [2] 112% | [3] 120% | [5] 24% | [6] 81.4% | [7] 89% | [8] 49.9% | [9] 79.9% | [10] 92.9%
active: [4] -16.6%

COc1ccc2[nH]cc(/C=N/Nc3cccc(Cl)n3)c2c1
inactive: [1] 29.6% | [2] 60.6% | [3] 61.8% | [4] 61% | [5] 57.5% | [6] 35% | [7] 64% | [8] 61.8% | [9] 28.8% | [10] 96.4%

CCCn1c(O)c(N=Nc2nc(-c3cc4ccccc4oc3=O)cs2)c2cc(Br)ccc21
inactive: [1] 90.4% | [2] 110% | [3] 94.7% | [4] 90.3% | [5] 86% | [6] 96.3% | [7] 95.5% | [8] 94.4% | [9] 83.6% | [10] 101%

O=C(Nc1cc(Cl)cc(Cl)c1)Nc1cc(Cl)cc(Cl)c1
active: [1] -23.1% | [2] -20.9% | [3] -14.1% | [4] 5.6% | [5] -23.2% | [6] 0.387% | [7] -100% | [8] -66.1% | [9] -91.1% | [10] -12.1%
